Compound activity: PubChem, Broad Institute
T cruzi growth-1 = T. cruzi proliferation inhibition. T. cruzi beta-gal in NIH3T3, GalScreen luminescence, 90 h. inhibition, % at 8.34 µM. 77,000 tested, 5.9% active;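 active means mean inhibition above about 93%, with at least 55% of replicates each passing it, limit read from the data, passing the limit was not always enough; inconclusive means only one of those two conditions holds; inactive means neither condition holds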
Pf Dd2 growth = blocks growth of Plasmodium falciparum Dd2 parasites; P. falciparum Dd2 growth, SYBR Green, 72 h; stronger effect = lower value; activity change, % at 10 µM; 94,000 tested, 2.3% active; in the data active means activity change below about -80%; inconclusive means no clear call, values can overlap the other calls
C diff HTS = blocks growth of Clostridium difficile; Clostridium difficile clinical isolate growth, OD600, 24 h; stronger effect = lower value; growth activity, negative = inhibition, % at 16 µg/mL (by protocol); 86,000 tested, 0.25% active;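 active means mean growth activity at or below -80% and every replicate also at or below -80%; inconclusive means mean at or below -80% but some replicate above -80%; inactive means mean growth activity above -80%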
T cruzi growth-2 = inhibitors of T. cruzi proliferation | shares compounds with T cruzi growth-1 | T. cruzi beta-gal in NIH3T3, GalScreen luminescence, 90 h | inhibition, % at 8.35 µM | 5,600 tested, 72% active;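 active means mean replicate inhibition above about 95% and at least 55% of replicates individually reaching it, limit read from the data; inconclusive means only one of the two criteria is met; inactive means neither criterion is met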
T cruzi growth-3 = inhibitors of T. cruzi proliferation; shares compounds with T cruzi growth-1; T. cruzi beta-gal in NIH3T3, GalScreen luminescence, 90 h; inhibition, % at 2.09 µM; 5,600 tested, 21% active;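 active means mean inhibition above about 95%, with at least 55% of replicates also reaching it, limit read from the data; inconclusive means meets just one of the two conditions; inactive means meets neither condition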
3T3 cytotox = kills mouse NIH/3T3 fibroblasts | shares compounds with T cruzi growth-1 | NIH/3T3 viability, CellTiter-Glo ATP luminescence, 90 h | cytotoxicity (signal decrease), % at 8.35 µM | 5,600 tested, 14% active | AID 651742;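 active means mean signal decrease across replicates above about 35% based on untreated-well scatter, with enough replicates individually passing, limit read from the data; inconclusive means no rule stated though some were filed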
NIH3T3 tox 2 = kills mouse NIH/3T3 fibroblasts; NIH/3T3 viability, CellTiter-Glo ATP luminescence, 90 h; inhibition, % at 24.9 µM; AID 651744; 5,600 tested, 56% active; shares compounds with T cruzi growth-1;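 active means mean loss of cell viability signal at or above a set limit, and enough replicates individually reaching it; inconclusive means meets only the mean limit or only the replicate share; inactive means meets neither condition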
Each line names hits and unclear results; the compound was inactive in the other large screens (follow-up assays come after a bar, where shown); ! = repeats disagree. Hits are enriched below; roughly 6.8% of the tested compounds scored in any of these assays.

C[C@H]1CN([C@@H](C)CO)C(=O)c2cc(/C=C/c3ccccc3)cnc2O[C@H]1CN(C)S(=O)(=O)c1ccccc1	none
C[C@@H]1CN([C@@H](C)CO)C(=O)c2cc(NS(=O)(=O)c3ccc(Cl)cc3)ccc2O[C@@H](C)CCCCO[C@H]1CN(C)Cc1ccc(C(=O)O)cc1	none
C[C@H](CO)N1C[C@H](C)[C@H](CN(C)Cc2ccncc2)OCCCC[C@H](C)Oc2ccc(NC(=O)c3ccccc3)cc2C1=O	none
N#C[C@H]1[C@H](c2ccc(C3=CCCC3)cc2)[C@H](CO)N1c1nc(-c2ccccc2)cs1	none
COc1ccc(-c2cnc3c(c2)C(=O)N([C@H](C)CO)C[C@@H](C)[C@@H](CN(C)C(=O)Cc2ccncc2)O3)cc1	none
CCCNC(=O)N(C)C[C@H]1Oc2cc(C#CCC(C)C)ccc2S(=O)(=O)N([C@@H](C)CO)C[C@@H]1C	T cruzi growth-1 106 | T cruzi growth-2 100 | T cruzi growth-3 inactive | 3T3 cytotox inactive | NIH3T3 tox 2 28
O=S(=O)(c1ccccc1)N1CCCCN2[C@H](C1)[C@H](c1ccc(C#Cc3cccnc3)cc1)[C@@H]2CO	T cruzi growth-1 114 | T cruzi growth-2 105 | T cruzi growth-3 inactive | 3T3 cytotox inactive | NIH3T3 tox 2 49
C[C@H]1CN([C@@H](C)CO)C(=O)c2cccc(NC(=O)c3ccc(-c4nccs4)cc3)c2O[C@@H]1CN(C)S(C)(=O)=O	none
COc1cccc(C#Cc2ccc3c(c2)O[C@@H](CN(C)S(=O)(=O)c2ccccc2F)[C@H](C)CN([C@@H](C)CO)S3(=O)=O)c1	T cruzi growth-1 123 | T cruzi growth-2 109 | T cruzi growth-3 98 | 3T3 cytotox inactive | NIH3T3 tox 2 42
Cc1ccc(-c2ccc([C@@H]3[C@H]4CN(C(=O)Nc5ccccc5)CCCCN4[C@H]3CO)cc2)cc1	T cruzi growth-1 inconclusive | T cruzi growth-2 inconclusive | T cruzi growth-3 inactive | 3T3 cytotox inactive | NIH3T3 tox 2 103
COc1ccc(-c2ccc3c(c2)O[C@@H](CN(C)C(=O)Nc2ccccc2F)[C@@H](C)CN([C@H](C)CO)S3(=O)=O)cc1	T cruzi growth-1 97.2, Pf Dd2 growth -85.7 | T cruzi growth-2 106.5 | T cruzi growth-3 inactive | 3T3 cytotox 47.5 | NIH3T3 tox 2 38.9
C[C@@H]1CN([C@@H](C)CO)C(=O)Cc2cc(NC(=O)Nc3ccc(F)cc3)ccc2O[C@H]1CN(C)S(=O)(=O)c1cn(C)cn1	none (no result: C diff HTS)
COc1ccc(NC(=O)Nc2ccc3c(c2)C(=O)N([C@@H](C)CO)C[C@@H](C)[C@@H](CN(C)C(=O)Nc2ccc(OC)cc2)OCCCC[C@@H](C)O3)cc1	none (no result: C diff HTS)
CNC[C@H]1Oc2cc(C#CCC3CCCC3)ccc2S(=O)(=O)N([C@H](C)CO)C[C@H]1C	T cruzi growth-1 inconclusive | T cruzi growth-2 97.9 | T cruzi growth-3 inactive | 3T3 cytotox inconclusive | NIH3T3 tox 2 106.4
C/C=C/c1ccc([C@@H]2[C@H](CO)N(C(=O)C3CC3)C23CN(S(=O)(=O)CC)C3)cc1	none (no result: T cruzi growth-1)
CO[C@H](CN(C)C(=O)c1ccc2c(c1)OCO2)[C@H](C)CN([C@H](C)CO)S(=O)(=O)c1ccc(C)cc1	none (no result: C diff HTS)
C[C@H](CO)N1C[C@H](C)[C@H](CN(C)CC2CCCCC2)OCCCC[C@H](C)Oc2ccc(NC(=O)Nc3ccccc3)cc2C1=O	T cruzi growth-1 inconclusive | T cruzi growth-2 98 | T cruzi growth-3 inactive | 3T3 cytotox inactive | NIH3T3 tox 2 105
COc1ccc(NC(=O)Nc2ccc3c(c2)[C@@H]2C[C@@H](CC(=O)NCCc4ccccc4)O[C@@H](CO)[C@@H]2O3)cc1	T cruzi growth-1 179 | T cruzi growth-2 111 | T cruzi growth-3 105 | 3T3 cytotox inactive | NIH3T3 tox 2 inactive
C[C@H](CO)N1C[C@H](C)[C@H](CN(C)C(=O)Nc2cc(F)ccc2F)Oc2cc(-c3cccc(F)c3)ccc2S1(=O)=O	none
C[C@@H]1CN([C@@H](C)CO)C(=O)c2cc(C#CC3CCCC3)cnc2O[C@@H]1CN(C)S(=O)(=O)c1cccc(F)c1	T cruzi growth-1 104.2 | T cruzi growth-2 96.2 | T cruzi growth-3 inactive | 3T3 cytotox inactive | NIH3T3 tox 2 74.5
COc1ccccc1-c1ccc2c(c1)O[C@@H](CN(C)S(=O)(=O)c1ccc(C)cc1)[C@@H](C)CN([C@H](C)CO)S2(=O)=O	T cruzi growth-1 126.3 | T cruzi growth-2 102.7 | T cruzi growth-3 inactive | 3T3 cytotox inactive | NIH3T3 tox 2 36.6
C[C@@H]1CN([C@@H](C)CO)C(=O)c2cc(C3=CCCCC3)cnc2O[C@H]1CN(C)Cc1cccnc1	none
C[C@@H]1CN([C@@H](C)CO)C(=O)c2cc(/C=C/c3ccccc3)cnc2O[C@@H]1CN(C)C	none (no result: T cruzi growth-1)
COc1cccc(C#Cc2ccc3c(c2)O[C@H](CN(C)S(=O)(=O)c2ccccc2F)[C@@H](C)CN([C@H](C)CO)S3(=O)=O)c1	T cruzi growth-1 127 | T cruzi growth-2 109 | T cruzi growth-3 115 | 3T3 cytotox inactive | NIH3T3 tox 2 42
C[C@@H]1CN([C@@H](C)CO)C(=O)c2cc(NS(=O)(=O)c3ccc(F)cc3)ccc2O[C@@H](C)CCCCO[C@H]1CN(C)C(=O)c1ccccc1	none
CN(C)C(=O)c1cccc(-c2ccc([C@@H]3[C@H](CO)N4CCCCN(Cc5cccnc5)C[C@@H]34)cc2)c1	none
C[C@@H]1CCCCO[C@H](CN(C)C(=O)Cc2ccccc2)[C@H](C)CN([C@H](C)CO)C(=O)c2cc(NC(=O)CCC(F)(F)F)ccc2O1	none
CN1C(=O)c2cc(NC(=O)c3ccc(Cl)cc3)ccc2OC[C@@H]2O[C@H](CC(=O)NCc3cccc(F)c3)CC[C@@H]21	T cruzi growth-1 101 | T cruzi growth-2 inactive | T cruzi growth-3 inactive | 3T3 cytotox 43 | NIH3T3 tox 2 34
CC(C)C#Cc1ccc2c(c1)O[C@@H](CN(C)C(=O)C1CCC1)[C@H](C)CN([C@H](C)CO)S2(=O)=O	none (no result: C diff HTS)
COc1cccc(S(=O)(=O)N2CCCCN3[C@@H](CO)[C@@H](c4ccc(-c5cccnc5)cc4)[C@@H]3C2)c1	none
O=C(CC1CC1)N1CC[C@@H]2[C@@H](CO)Nc3ccc(-c4ccc(F)cc4)cc3[C@@H]21	T cruzi growth-1 inconclusive | T cruzi growth-2 104 | T cruzi growth-3 inactive | 3T3 cytotox inactive | NIH3T3 tox 2 inactive
COc1cccc(-c2ccc([C@@H]3[C@@H](CO)N4CCCCN(C(=O)c5ccc6c(c5)OCO6)C[C@@H]34)cc2)c1	T cruzi growth-1 inconclusive | T cruzi growth-2 103.8 | T cruzi growth-3 inactive | 3T3 cytotox inactive | NIH3T3 tox 2 56.1
O=C(C[C@@H]1CC[C@@H](NC(=O)C2CCOCC2)[C@H](CO)O1)Nc1ccccc1	none (no result: T cruzi growth-1)
O=C(C1CCCC1)N1CC[C@@H]2[C@@H](CO)Nc3ccc(-c4cccc(F)c4)cc3[C@@H]21	none (no result: T cruzi growth-1)
COc1ccc2c3c([nH]c2c1)[C@@H](CO)N(C(=O)Nc1ccc(F)cc1)CC31CCN(C(=O)Cc2ccccc2)CC1	none (no result: T cruzi growth-1)
COc1ccc(NC(=O)Nc2cccc3c2O[C@@H](CN(C)C(=O)Nc2ccc(C(F)(F)F)cc2)[C@H](C)CN([C@H](C)CO)C3=O)cc1	none
C[C@H]1CN([C@@H](C)CO)C(=O)c2cc(-c3cccnc3)cnc2O[C@@H]1CN(C)C(=O)Nc1ccc2c(c1)OCO2	none
